This is a sample that favours compounds with a hit; in the whole collection about 10% have one here.
G9a inh = G9a (human) methyltransferase inhibition | Q96KQ7 | G9a H3K9 monomethylation, AlphaScreen, 2 h | Potency, µM (doses to about 102 µM), inactives show top-dose activity, negative = inhibition, hits mostly inhibitors | 350,000 compounds, 8.8% hits; note: potency is the fitted concentration of half-maximal effect; % is set by controls: 0 for no effect and ±100 for the full control effect; nearly all actives have a fitted effect of over 75% in size
Target sequence (Q96KQ7 913-1193 limits assumed): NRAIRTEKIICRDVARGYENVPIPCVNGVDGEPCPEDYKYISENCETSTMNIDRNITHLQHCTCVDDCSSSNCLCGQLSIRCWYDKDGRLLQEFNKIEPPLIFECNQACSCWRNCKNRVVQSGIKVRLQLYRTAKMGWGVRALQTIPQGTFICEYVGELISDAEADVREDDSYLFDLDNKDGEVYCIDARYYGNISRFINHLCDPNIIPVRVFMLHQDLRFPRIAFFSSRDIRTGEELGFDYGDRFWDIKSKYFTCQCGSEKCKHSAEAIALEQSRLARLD
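AlphaScreen detection with an anti-monomethyl H3K9 antibody quantified product after a 2 h room-temperature reaction containing 500 nM biotinylated H3K9 peptide, 20 µM SAM and 20 nM enzyme, which had been preincubated 15 min with compound.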
Six1-Eya2 blk = Six1/Eya2 interaction inhibition. AID 651725. AlphaScreen GST-Six1/His-Eya2 binding, biochemical; hits give low values. activity change, % (no concentration beside the values). 360,000 compounds, 0.56% hits. Q15475+O00167; in the data active = activity change below about -65%; inconclusive = mostly about -30% to -63%; note: % is set by controls: 0 for no effect and ±100 for the full control effect
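Homogeneous AlphaScreen proximity assay pairing GST-Six1 with His-tagged Eya2 (added as 5X mix: 250 nM and 500 nM) in 50 mM Tris pH 8.0, 300 mM NaCl, 1 mM TCEP. Glutathione donor and nickel acceptor beads; 1 h, 37 °C, dark.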
BAZ2B inh = BAZ2B (human) inhibition. AlphaScreen BAZ2B-H3K14Ac peptide displacement. AID 504333. 360,000 compounds, 4.4% hits. Q9UIF8. Potency, µM (series often up to 114 µM), for the others: at the top dose activity change, negative = inhibition, hits mostly inhibitors; note: potency is the fitted concentration of half-maximal effect; % is set by controls: 0 for no effect and ±100 for the full control effect; nearly all actives have a fitted effect of over 60% in size
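Inhibition is scored as reduced AlphaScreen emission. The BAZ2B/b-H3(5-23)K14Ac complex (50 nM each) in PBS pH 7.4, 0.01% Tween-20 meets compound (up to 110 uM) for 30 min at RT before bead addition.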
CtBP-E1A blk = inhibitors of CtBP/E1A interaction. activity change, % (concentration not given with the values). AlphaScreen GST-E1A/His-CtBP binding, 1536-well; hits give low values. 340,000 compounds, 0.49% hits. AID 651724; in the data active = activity change below about -65%; inconclusive = mostly about -30% to -63%; note: % is set by controls: 0 for no effect and ±100 for the full control effect
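GST-E1A and His-tagged CtBP (125 nM each as 5X stock) were preincubated with pin-transferred compound for 2 h at 37 °C in the dark, then glutathione donor and nickel acceptor beads were added for 1 h before AlphaScreen reading.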
HP1b binding inh = inhibitors of HP1-beta chromodomain binding to methylated histone tails; AlphaScreen HP1-beta / biotin-H3K9me3 peptide binding; Potency, µM (doses to about 114 µM), without a hit: at the top dose activity change, negative = inhibition, usual class: inhibitors; P83916; 390,000 compounds, 0.56% hits; AID 540317; note: potency is the fitted concentration of half-maximal effect; nearly all actives have a fitted effect of over 70% in size
Target sequence (P83916 whole entry, looked up): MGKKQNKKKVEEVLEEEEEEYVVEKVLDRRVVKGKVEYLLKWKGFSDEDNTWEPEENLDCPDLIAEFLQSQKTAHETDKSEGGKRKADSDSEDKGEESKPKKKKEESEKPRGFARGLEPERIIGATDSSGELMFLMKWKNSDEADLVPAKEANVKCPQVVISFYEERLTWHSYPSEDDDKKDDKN
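Compound inhibition of the preformed complex between 50 nM HP1-beta and 50 nM biotinylated H3K9me3 peptide was read by AlphaScreen. Buffer was PBS pH 7.4 with 0.01% Tween-20. Incubations ran 30 min at room temperature, with 10 ug/mL donor/acceptor beads.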
JMJD2A Tudor = blocks the human JMJD2A Tudor domain; O75164; AlphaScreen JMJD2A-Tudor / H3K4me3 peptide binding; Potency, µM (series often up to 114 µM), for inactives: top-dose activity change, negative = inhibition, actives largely listed as inhibitors; 390,000 compounds, 4.4% hits; AID 504339; note: potency is the fitted concentration of half-maximal effect; % is set by controls: 0 for no effect and ±100 for the full control effect; nearly all actives have a fitted effect of over 50% in size
* = called active by the depositor; ? = inconclusive; / = no result shown; ! = a repeat was not active; [ ] = dose if it differs, or a comment. Unless noted, calls come from the whole dose curve; as a rule, active = well fitted inhibition curve with a large enough effect; inconclusive = small, poorly fitted or top-dose-only effect; inactive = no such curve, though single readings can be large or run the other way.

SMILES	G9a inh	Six1-Eya2 blk	BAZ2B inh	CtBP-E1A blk	HP1b binding inh	JMJD2A Tudor
COc1ccc2c(CC(=O)OCC(=O)Nc3cc(C)c(C)cc3[N+](=O)[O-])coc2c1	20µM*	-29	?	2	?	?
O=C(CNc1ccc(Br)cc1)c1ccccc1	?	-1	7%	8	22%	-10%
COc1ccc(C2/C(=C(/O)c3ccc4c(c3)CC(C)O4)C(=O)C(=O)N2Cc2cccnc2)cc1 (stereo unspecified)	40µM*	-1	-36%	0	54%	-21%
CCOC(=O)c1c(NC(=O)CCCOc2ccc(Cl)cc2)sc2c1CCC2	-27%[59 µM]	/	-27%	/	14%	25%
Cc1cccn2c(=O)cc(CSc3nnc(NC(=O)COc4ccccc4)s3)nc12	-27%[12.7 µM]	/	28µM*	/	36%[57 µM]	56µM*
c1ccc(-c2ccc(CN3CCSCC3)cc2)cc1	/	-10	?	-5	?	20µM*
COCCOC(=O)C1=C(C)NC(C)=C(C(=O)OC/C=C/c2ccccc2)C1c1cccc([N+](=O)[O-])c1 (stereo unspecified)	-2%[59 µM]	/	/	/	/	/
O=C(COc1ccccc1F)Nc1ccc(Cl)c(-c2nc3ccccc3[nH]2)c1	3%[59 µM]	/	-19%	/	52%	-6%
COc1ccc(C(=O)NCC(=O)OC(C(=O)Nc2cc(C(F)(F)F)ccc2Cl)c2ccccc2)cc1OC (stereo unspecified)	/	/	/	/	/	-31%
Cc1ccc(S(=O)(=O)n2nc(C)c(S(=O)(=O)N3CCCCCC3)c2C)cc1C	0%[59 µM]	/	-3%	/	-1%[57 µM]	-28%
O=C(O)c1cccc(Nc2nc(-c3cc4ccccc4oc3=O)cs2)c1	/	-78*	?	-79*	40%	12%
CCc1cccc2c(C(=O)CSc3nnc(-c4ccncc4)n3C)c[nH]c12	32µM*	-3	-33%	4	32%	-9%
COc1ccc(Nc2nnc(SCc3cc(=O)n4ccsc4n3)s2)cc1	4µM*	-21	-2%[57.1 µM]	-27	-2%	22µM*
N#Cc1c(NC(=S)NC(=O)c2ccccc2)sc2c1CCCC2	8.9µM*	-9	5%	-5	8%	?
CCOC(=O)c1sc(N)c(C(=O)OCC)c1C	7%[59 µM]	-3	-3%	7	13%	-9%
Cc1ccccc1Cn1c(SCc2ccc(C(=O)NCCc3ccccc3)cc2)nc2ccncc21	-46%[59 µM]	/	-15%	/	40%	-18%
Cc1ccc(S(=O)(=O)/N=C2/NC(=O)/C(=C/c3ccc(Br)o3)S2)cc1	?	5	?	-11	-9%	?
CCOc1ccc(OCC(=O)Nc2ccc(S(=O)(=O)Nc3cc(C)nc(C)n3)cc2)cc1	14µM*	-3	-6%	-5	3%	-28%
COc1cccc(C2NC(=O)c3sc(=S)n(-c4ccccc4)c3N2)c1 (stereo unspecified)	40µM*	-1	-31%	-3	28%	-26%
CCCC(=O)Nc1ccc(C(=O)NNC(=S)NC(=O)c2ccc(Br)o2)cc1	40µM*	-13	5%	/	?	-4%[11.4 µM]
CCC1=[N+](CC(=O)c2ccc(Br)cc2)CCn2c(C)ccc21	32µM*	-4	-38%	/	25%	?
Cc1ccc2c(=O)cc(C(=O)Nc3c(C)n(C)n(-c4ccccc4)c3=O)oc2c1C	-4%[59 µM]	/	-8%	/	15%	1%
COC(=O)n1c(=O)oc2ccccc21	-18%[59 µM]	0	-6%	3	26%	-12%
O=C1Nc2ccccc2OC1CC(=O)N1CCN(c2cccc(C(F)(F)F)c2)CC1 (stereo unspecified)	35µM*	5	-3%	21	29%	-24%
CN1OC[C@@H]2CN(Cc3cc(Cl)cc(Cl)c3)[C@H](c3cccc(Oc4ccccc4)c3)C[C@@H]21	/	-19	/	-8	-2%	89µM*
SMILES	G9a inh	Six1-Eya2 blk	BAZ2B inh	CtBP-E1A blk	HP1b binding inh	JMJD2A Tudor
Nc1cc(N)nc(SCc2cc([N+](=O)[O-])cc3c2OCOC3)n1	71µM*	-3	1%	4	36%	-2%[11.4 µM]
COc1ccc(C(c2nnnn2Cc2ccccc2)N2CCN(c3ccccc3)CC2)cc1 (stereo unspecified)	-13%[12.7 µM]	-14	79µM*	-6	-1%	-35%
CCCOc1ccc(N2C(=O)CC(NCCNc3ccc([N+](=O)[O-])cn3)C2=O)cc1 (stereo unspecified)	13µM*	-7	-26%	-5	33%	-18%
Fc1ccc(CN2CCCCCC2)c(F)c1	-9%[12.7 µM]	3	?	-2	?	?
CC(C)COc1ccc(C(=O)Nc2cc(-c3ccccc3)no2)cc1	2%[59 µM]	/	-10%	/	28%	-2%
C=CCn1c(SCC(=O)N2CCOCC2)nc2scc(-c3ccco3)c2c1=O	?	-15	?	-26	-23%	28µM*
CN(C)c1ccc(C(CNC(=O)c2ccccc2Br)c2c[nH]c3ccccc23)cc1 (stereo unspecified)	10µM*	-1	14µM*	-2	24%	-21%
COc1ccc(-c2cc(C(=O)OCC(=O)N(C)C)c3ccccc3n2)cc1	-20%[12.7 µM]	3	40%	11	58%	-11%
N#CC1=C(N)Oc2cc(N)ccc2C1c1cccc(F)c1 (stereo unspecified)	/	-1	-10%	-12	12%	-20%
O=C1SC(SC(=Nc2ccccc2)Nc2ccccc2)C(=O)N1c1ccccc1 (stereo unspecified)	45µM*	-15	?	-14	?	?
O=C(Cc1c[nH]c2ccccc12)Nc1ccc(N2CCOCC2)cc1	22µM*	1	?	-18	0%	?
Cc1ccccc1-n1c(Cc2cccs2)n[nH]c1=S	?	-8	-5%[57.1 µM]	-10	1%	8.9µM*
CC(=O)Nc1ccc(NC(=O)C(c2ccccc2)N2Cc3ccccc3C2=O)cc1 (stereo unspecified)	-31%[59 µM]	/	2%	/	22%	-6%
O=C(Cc1ccccc1)c1nc2ccccc2s1	?	14	71µM*	-15	?	?
N#CC(c1cccc(Cl)c1)c1ccc2c(C(F)(F)F)cc(C(F)(F)F)nc2n1 (stereo unspecified)	14µM*	?	10µM*	?	10µM*	28µM*
COCCCn1c(C(=O)N2CCOCC2)cc2c(=O)n3ccccc3nc21	49%	1	-9%	3	26%	-2%
Cc1ccc(C)c(N2CCN(S(=O)(=O)c3ccc4[nH]c5c(c4c3)CCCCC5)CC2)c1	-43%[59 µM]	/	-17%[57.1 µM]	/	-3%	?
S=c1[nH]nc(-c2n[nH]c3c2CCC3)n1/N=C/C=C/c1ccccc1	/	-15	-11%	/	5%	50µM*

Assay outcomes (PubChem)
